# Data from PMC5540273 (PLoS ONE, 2017).
# Tested on: PIK3CA
# Settings: concentration: 1 μM, replicates: in singlicate; n = 1
# 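Note: KINOMEscan kinase panel screen.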
row,Structure (SMILES),%Inh
1,CCC(CC)(CC)n1cnc2c(N)ncnc21 [SKF-97620],6%
2,Cc1ccc(NC(=O)c2cccc(C#N)c2)cc1-c1ccc(C(=O)Nc2ccncc2)cc1 [GSK1398463],6%
3,CSc1nn2c(=O)cc(N3CCOCC3)nc2n1Cc1cccc(Cl)c1Cl [GSK2347225],15%
4,FC(F)(F)c1cc(Nc2nccc(-c3c(-c4ccc(Cl)cc4)nn4ncccc34)n2)ccc1Cl [GW829351],0%
5,CC(=O)Nc1n[nH]c2ncc(-c3ccccc3)cc12 [SB-548492],0%
6,O=C(Nc1n[nH]c2nc(-c3ccco3)c(Br)cc12)c1ccc(CN2CCCC2)cc1.O=C(O)[C@H](O)[C@@H](O)C(=O)O [SB-742352],0%
7,O=C(NCCCN1CCCC1=O)c1cnc(NCc2cc(Cl)ccc2Cl)nc1NC1CCNCC1,0%
8,Nc1nccc2scc(-c3ccc4c(c3)CCN4C(=O)Cc3cc(F)ccc3F)c12 [GSK2587663],0%
9,CN1CCC(n2cnc(-c3ccc(F)cc3)c2-c2ccnc(NC3CCNCC3)n2)CC1 [SB-229482],0%
10,Oc1ccc2ncnc(Nc3ccc(OCc4ccccc4)cc3)c2c1 [GI262866],0%
11,COc1ccc(NC(=O)c2ccc(-c3cc(-c4nnc(C)o4)ccc3C)cc2)cc1 [GW595885],0%
12,CC(C)N1CCC(n2cnc(-c3ccc(F)cc3)c2-c2ccnc(N)n2)CC1 [SB-223132],0%
13,COc1ccc(Nc2nccc(N3CCC(NC(=O)Nc4ccc5c(c4)OCO5)C3)n2)cc1 (centres unmarked) [GSK1379745],0%
14,COC(=O)c1cccc(NC(=O)NCCNc2ccnc(Nc3ccc(F)cc3)n2)c1 [GSK1379883],9%
15,COc1cc2c(Nc3cccc(NC(=O)c4ccccc4)c3)ncnc2cc1OCCCN1CCOCC1 [GSK223810],0%
16,O=C(Nc1ccccc1)Nc1ccc(Oc2ccc3nccn3n2)cc1,0%
17,Nc1nc(-c2ccccn2)c(-c2ccnc3ccccc23)s1 [GW548057],7%
18,Cc1ccc(O)cc1Nc1cc(C(F)(F)F)nc2ccc(-c3ccncc3)cc12 [GW630823],1%

row,Structure (SMILES),%Inh
1,Fc1cccc(COc2ccc(Nc3ncnc4sc(-c5ccc[nH]5)cc34)cc2Cl)c1 [GW707818],0%
2,Fc1cccc(COc2ccc(Nc3ncnc4cc[nH]c34)cc2Cl)c1,0%
3,Nc1nc(-c2ccc3c(N)n[nH]c3c2)cc(N2CCC[C@@H](C(=O)Nc3ccccc3)C2)n1.O=C(O)C(F)(F)F.O=C(O)C(F)(F)F [GSK2288359],4%
4,O=C(CCO)NCCn1ccc2ncnc(Nc3ccc(Oc4cccc(C(F)(F)F)c4)c(Cl)c3)c21,0%
5,CNc1nccc(-c2c(-c3ccc(F)cc3)ncn2CCCN2CCOCC2)n1 [SB-222516],0%
6,Cc1ccc(C)c(NC(=O)NCCNc2ccnc(Nc3ccc(F)cc3)n2)c1 [GSK1379878],0%
7,CC(C)(C)c1ccc(-n2cnc3c(N)ncnc32)cc1 [SKF-97263],100%
8,CS(=O)(=O)CCNCc1nc(-c2ccc3ncnc(Nc4ccc(OCc5cccc(F)c5)c(Cl)c4)c3c2)cs1.Cl [GW583340],0%
9,CCCc1ccc(S(=O)(=O)NC2CCN(c3ccnc(Nc4ccc(OC)cc4)n3)C2)cc1 (centres unmarked) [GSK1379737],0%
10,FC(F)(F)c1ccc(-c2nn3ncccc3c2-c2ccnc(Nc3cccc(C(F)(F)F)c3)n2)cc1 [GW828205],0%
11,Cc1cccc(-c2nc(Nc3ccc4[nH]nnc4c3)c3ccccc3n2)n1 [GW867587],0%
12,O=C(Nc1ccccc1F)NC1CCN(c2ccnc(Nc3ccc(F)cc3)n2)C1 (centres unmarked) [GSK1379722],0%
13,COc1ccc(NC(=O)Nc2ccc(C)c(-c3ccc(C(=O)Nc4ccncc4)cc3)c2)cc1 [GSK1398475],0%
14,Clc1ccc(-c2cc(-c3c[nH]nc3-c3ccccn3)ccn2)cc1 [GW681251],0%
15,Clc1cc(Nc2ncnc3cc[nH]c23)ccc1OCc1ccccn1,8%
16,CNc1nccc(-c2c(-c3ccc(F)cc3)ncn2C2CCN(C)CC2)n1 [SB-222903],0%
17,c1ccc(-c2ccc3c(-c4ccnc(Nc5ccc6c(c5)OCCO6)n4)cnn3n2)cc1 [GW818941],0%
18,COc1ccc(-c2nc3n(c2-c2ccncc2)CCC3)cc1 [SKF-104493],0%

# Tested on: PIK3CB
# Settings: concentration: 1 μM, replicates: in singlicate; n = 1
row,Structure (SMILES),%Inh
1,CCC(CC)(CC)n1cnc2c(N)ncnc21 [SKF-97620],27%
2,Cc1ccc(NC(=O)c2cccc(C#N)c2)cc1-c1ccc(C(=O)Nc2ccncc2)cc1 [GSK1398463],0%
3,CSc1nn2c(=O)cc(N3CCOCC3)nc2n1Cc1cccc(Cl)c1Cl [GSK2347225],100%
4,FC(F)(F)c1cc(Nc2nccc(-c3c(-c4ccc(Cl)cc4)nn4ncccc34)n2)ccc1Cl [GW829351],0%
5,CC(=O)Nc1n[nH]c2ncc(-c3ccccc3)cc12 [SB-548492],0%
6,O=C(Nc1n[nH]c2nc(-c3ccco3)c(Br)cc12)c1ccc(CN2CCCC2)cc1.O=C(O)[C@H](O)[C@@H](O)C(=O)O [SB-742352],0%
7,O=C(NCCCN1CCCC1=O)c1cnc(NCc2cc(Cl)ccc2Cl)nc1NC1CCNCC1,0%
8,Nc1nccc2scc(-c3ccc4c(c3)CCN4C(=O)Cc3cc(F)ccc3F)c12 [GSK2587663],0%
9,CN1CCC(n2cnc(-c3ccc(F)cc3)c2-c2ccnc(NC3CCNCC3)n2)CC1 [SB-229482],37%
10,Oc1ccc2ncnc(Nc3ccc(OCc4ccccc4)cc3)c2c1 [GI262866],0%
11,COc1ccc(NC(=O)c2ccc(-c3cc(-c4nnc(C)o4)ccc3C)cc2)cc1 [GW595885],0%
12,CC(C)N1CCC(n2cnc(-c3ccc(F)cc3)c2-c2ccnc(N)n2)CC1 [SB-223132],0%
13,COc1ccc(Nc2nccc(N3CCC(NC(=O)Nc4ccc5c(c4)OCO5)C3)n2)cc1 (centres unmarked) [GSK1379745],0%
14,COC(=O)c1cccc(NC(=O)NCCNc2ccnc(Nc3ccc(F)cc3)n2)c1 [GSK1379883],0%
15,COc1cc2c(Nc3cccc(NC(=O)c4ccccc4)c3)ncnc2cc1OCCCN1CCOCC1 [GSK223810],0%
16,O=C(Nc1ccccc1)Nc1ccc(Oc2ccc3nccn3n2)cc1,0%
17,Nc1nc(-c2ccccn2)c(-c2ccnc3ccccc23)s1 [GW548057],14%
18,Cc1ccc(O)cc1Nc1cc(C(F)(F)F)nc2ccc(-c3ccncc3)cc12 [GW630823],0%

row,Structure (SMILES),%Inh
1,Fc1cccc(COc2ccc(Nc3ncnc4sc(-c5ccc[nH]5)cc34)cc2Cl)c1 [GW707818],1%
2,Fc1cccc(COc2ccc(Nc3ncnc4cc[nH]c34)cc2Cl)c1,32%
3,Nc1nc(-c2ccc3c(N)n[nH]c3c2)cc(N2CCC[C@@H](C(=O)Nc3ccccc3)C2)n1.O=C(O)C(F)(F)F.O=C(O)C(F)(F)F [GSK2288359],0%
4,O=C(CCO)NCCn1ccc2ncnc(Nc3ccc(Oc4cccc(C(F)(F)F)c4)c(Cl)c3)c21,0%
5,CNc1nccc(-c2c(-c3ccc(F)cc3)ncn2CCCN2CCOCC2)n1 [SB-222516],6%
6,Cc1ccc(C)c(NC(=O)NCCNc2ccnc(Nc3ccc(F)cc3)n2)c1 [GSK1379878],0%
7,CC(C)(C)c1ccc(-n2cnc3c(N)ncnc32)cc1 [SKF-97263],0%
8,CS(=O)(=O)CCNCc1nc(-c2ccc3ncnc(Nc4ccc(OCc5cccc(F)c5)c(Cl)c4)c3c2)cs1.Cl [GW583340],0%
9,CCCc1ccc(S(=O)(=O)NC2CCN(c3ccnc(Nc4ccc(OC)cc4)n3)C2)cc1 (centres unmarked) [GSK1379737],0%
10,FC(F)(F)c1ccc(-c2nn3ncccc3c2-c2ccnc(Nc3cccc(C(F)(F)F)c3)n2)cc1 [GW828205],0%
11,Cc1cccc(-c2nc(Nc3ccc4[nH]nnc4c3)c3ccccc3n2)n1 [GW867587],0%
12,O=C(Nc1ccccc1F)NC1CCN(c2ccnc(Nc3ccc(F)cc3)n2)C1 (centres unmarked) [GSK1379722],0%
13,COc1ccc(NC(=O)Nc2ccc(C)c(-c3ccc(C(=O)Nc4ccncc4)cc3)c2)cc1 [GSK1398475],0%
14,Clc1ccc(-c2cc(-c3c[nH]nc3-c3ccccn3)ccn2)cc1 [GW681251],0%
15,Clc1cc(Nc2ncnc3cc[nH]c23)ccc1OCc1ccccn1,15%
16,CNc1nccc(-c2c(-c3ccc(F)cc3)ncn2C2CCN(C)CC2)n1 [SB-222903],0%
17,c1ccc(-c2ccc3c(-c4ccnc(Nc5ccc6c(c5)OCCO6)n4)cnn3n2)cc1 [GW818941],0%
